Bioassay records deposited in PubChem BioAssay by National Center for Advancing Translational Sciences (NCATS).
Shiga toxin inh: Shiga toxin inhibition; Vero cells, Shiga toxin protein synthesis inhibition reporter; inhibition, % at 38.7 µM; actives 9.2% (n = 290,000); AID 2315; in the data active = inhibition mostly above about 28%, no sharp cut-off; inactive = mostly below about 43%; note: 0% is about no effect
Marburg entry inh: blocks Marburg virus binding to or entry into cells; actives 1.8% (n = 300,000); Potency, µM (doses to about 37.8 µM), for inactives: top-dose activity change, negative = inhibition, most hits filed as inhibitors; Marburg virus pseudotyped entry inhibition, cell reporter; calls by dose curve; tested in HEK293 cells; note: potency is the fitted concentration of half-maximal effect; % is set by controls: 0 for no effect and ±100 for the full control effect
FMDV inh: blocks foot and mouth disease virus | FMDV antiviral cell-based qHTS | actives 1.2% (n = 410,000) | Potency, µM (series often up to 57.9 µM), for inactives: top-dose activity change, negative = inhibition, hits mostly inhibitors | AID 1159524; calls by dose curve; tested in HEK293T cells; note: read-out not given here; potency is the fitted concentration of half-maximal effect; % is set by controls: 0 for no effect and ±100 for the full control effect; nearly all actives have a fitted effect of over 45% in size
CHX counter: counter-screen hit for Shiga toxin inhibitors, cycloheximide; cell reporter, cycloheximide protein synthesis inhibition counterscreen; max response, %; actives 12% (n = 300,000); in the data active = max response mostly above about 13%, no sharp cut-off; inactive = mostly below about 14%; note: read at 38.3 µM for the half of the compounds with a filed dose; 0% is about no effect
Lassa entry inh: blocks Lassa virus binding to or entry into cells; Potency, µM (doses to about 37.9 µM), inactives show top-dose activity change, negative = inhibition, most hits filed as inhibitors; actives 1.2% (n = 300,000); Lassa virus pseudotype entry inhibition, cell reporter; AID 540256; calls by dose curve; tested in HEK293 cells; note: potency is the fitted concentration of half-maximal effect; % is set by controls: 0 for no effect and ±100 for the full control effect; nearly all actives have a fitted effect of over 50% in size
HCV inh: HCV inhibition; Potency, µM (doses to about 41.8 µM), for the others: at the highest dose activity change, negative = inhibition, actives largely listed as inhibitors; Huh7.5.1 HCVcc-Cre infection, luciferase reporter, 44 h; actives 3.4% (n = 340,000); active = well fitted inhibition curve with a large enough effect; inconclusive = small, poorly fitted or top-dose-only effect, or another doubt; inactive = no such curve, though single readings can be large or run the other way; note: potency is the fitted concentration of half-maximal effect; % is set by controls: 0 for no effect and ±100 for the full control effect
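Infectious HCV cell culture screen: compound-treated cells (1,000/well, pre-plated 4 h) are infected with HCVcc-Cre at roughly 0.5 moi and grown 44 h. Infection is quantified by luciferase signal after 15 min substrate incubation at room temperature.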
* hit, by the source's call; i = inactive; ? = inconclusive; . = not tested or not shown; + = active, no number; [ ] = another dose, or the depositor's remark. An excerpt weighted towards active compounds, which were near 13% of everything screened.

SMILES	Shiga toxin inh	Marburg entry inh	FMDV inh	CHX counter	Lassa entry inh	HCV inh
Cc1ccc(OCc2cc(C(=O)NC(C)Cc3cnccn3)no2)cc1C (centres undefined)	8	-8%	-19%	13	1%	?
Cc1cn([C@@H](CCCCNC(=O)OC(C)(C)C)C(=O)NCCCCCCCCCCC(=O)N2CCN(C(=O)OC(C)(C)C)CC2)nn1	.	.	11µM*	.	.	?
Nc1c(S(=O)(=O)c2cccs2)c2nc3ccccc3nc2n1Cc1ccc2c(c1)OCO2	-41	?	.	-5	-39%	?
CCCC(=O)Nc1nnc(CCc2ccccc2)s1	12	.	15%	7	.	-4%
O=C(OCc1ccc(O)cc1)c1c(-c2ccsc2)oc2ccc(N3CCOCC3)cc12	-2	.	?	1	.	?
CC(C)(CO)NCc1c(OCc2ccc(Cl)cc2)ccc2ccccc12	.	?	-10%	-7	2.5µM*	-23%
Cc1ccc(C(=O)Nc2ccc3c(c2)n(C)c(=O)c(=O)n3C)cc1	.	22%[46.1 µM]	-15%	.	14%[46.1 µM]	.
N/C(Cc1cccc2ccccc12)=N\OC(=O)COc1ccccc1	33	1%	-2%	4	6%	33%
COc1cccc2cc(-c3csc(NC(=O)CCC(=O)NCCCN4CCC(C)CC4)n3)c(=O)oc12	73*	?	2%	28*	?	-4%
CCCn1cnc2cc(NCc3ccccc3OCC)ccc21	.	-4%[46.1 µM]	-11%	.	-9%[46.1 µM]	.
Clc1cc(Cl)cc(C2=N[C@@H](Cc3ccccc3)CO2)c1	i	.	.	6	.	.
CC1CCCCC12NC(=O)N(CC(=O)NC(=O)Nc1ccc3c(c1)OCCO3)C2=O (centres undefined)	105*	-3%	18%	33*	?	2%
Cn1ccnc1SCC(=O)Nc1ccc2nc(SCC(=O)NC3CC3)sc2c1	113*	?	11%	33*	-11%	-1%
Cn1c(=O)c(C(=O)CN2CCCc3ccccc32)c(N)n(Cc2ccccc2)c1=O	15	-13%	-15%	49*	1%	-18%
COc1ccc(NC(=O)Cc2ccc(Cl)cc2)cc1S(=O)(=O)N1CCCCC1	.	.	-4%	.	.	14µM*
O=S(=O)(Nc1cccc2cccnc12)C1CC1	-1	.	.	10	.	.
N#Cc1c(SCc2ccc(Cl)cc2)sc(C(=O)c2ccccc2)c1N	14	-30%	?	4	?	-15%
C/C(=N\NC(=O)C1CC1)c1ccc2c(c1)OCCO2	44	20%[46.1 µM]	47%	28*	?	2%
CCOCCCNc1nc2ccccc2[nH]1	34	-9%	-11%	12*	14%	?
CCN(C(=O)C1CCCCC1)c1nnc(-c2cccnc2)s1	-3	-6%[46.1 µM]	-17%	12	-25%	1%
CC(=O)c1cccc(NC(=O)COc2cc3oc(=O)c(CC(C)O)c(C)c3cc2Cl)c1 (centres undefined)	-6	?	?	-3	-19%	?
O=C(Nc1ccc(F)cc1)Nc1cc(OCC(F)(F)F)cc(OCC(F)(F)F)c1	-6	8.9µM*	-9%	7	18µM*	?
CNS(=O)(=O)c1ccc(NC(=O)c2ccccn2)cc1	23*	?	41%	63*	?	13%
CC(C)c1ccc(NC(=O)CSc2ncccc2C(=O)Oc2cccc([N+](=O)[O-])c2)cc1	36*	?	17%	46*	?	2%
O=C(CSc1ccc(-c2ccc(F)cc2)nn1)N1CCOCC1	100	?	30%	20*	19%[46.1 µM]	11%
SMILES	Shiga toxin inh	Marburg entry inh	FMDV inh	CHX counter	Lassa entry inh	HCV inh
CC(=O)Nc1ccc(-c2sc(Nc3cccc4ccccc34)n[n+]2-c2ccccc2)cc1	-3	.	0%	-2	.	1%
NC(=O)c1ccc(NC(=O)c2ccc(COc3ccc(F)cc3)o2)cc1	.	.	6%	.	.	6%
O=C(Nc1cccc(Cl)c1)OCCOC(=O)Nc1cccc(Cl)c1	.	?	-15%	.	?	?
CCOC(=O)/C(=C\c1cccc(O)c1)c1nc2sc(C)c(C)c2c(=O)[nH]1	-9	?	11µM*	1	?	1%
CNC(=O)c1[nH]cnc1C(=O)Nc1ccc(Cl)cc1	40	.	24%	28*	.	6%
CCN1C(=O)c2ccc(C(=O)Nc3ncc(C)s3)cc2C1=O	56*	0%[46.1 µM]	-45%	51*	-14%	12%
O=c1c(-c2nc3ccccc3s2)cccn1Cc1ccccc1	102*	?	24%	51*	?	-29%
CC1CC(C)CN(C(=O)COC(=O)c2ccc3c(c2)C(=O)N(Cc2ccco2)C3=O)C1 (centres undefined)	.	.	0%	.	.	5%
O=C(NCc1ccccn1)Nc1ccccc1Cl	32*	.	-11%	25*	.	9%
CN(CCC(=O)Nc1ccc2c(c1)OCO2)Cc1ccccc1	18	-10%	.	-1	11%	-3%
Nc1c(C(=O)OC2CCCCC2)c2nc3ccccc3nc2n1CC1CCCO1 (centres undefined)	9	?	-16%	-3	-26%	10µM*
Cc1cccc(Nc2nc(NCc3ccco3)nc(N)c2[N+](=O)[O-])c1	7	5.6µM*	4%	5	?	?
O=C(CCn1cnnn1)Nc1ccc(F)cc1	66*	?	23%	26*	11%	24%
CCN(CC(=O)Nc1ccc2c(c1)OCCO2)C(=O)/C=C/c1ccc(OC)cc1OC	60*	13%	11%	28*	-12%	.
CCC(C)OC(=O)n1ccc(C(=O)Nc2nccs2)n1 (centres undefined)	68*	7%	.	32*	21%	14%
CC(C)(C)C1=CC(=O)C(N2CCOCC2)=CC1=O	27	?	?	-3	13µM*	-11%
O=C(CN1C(=O)/C(=C\c2cccs2)SC1=S)Nc1cccc(C(=O)O)c1	53*	?	-6%	11	-18%[46.1 µM]	2%
CCCC(=O)Nc1ccc(NC(=O)c2ccccc2OC)cn1	23	?	31%	10	-22%	-5%
CCOc1ccc(C(=O)NCC2OCCc3ccccc32)cc1 (centres undefined)	+	26%	51%	25*	0%	?
Cc1cc(C(=O)N(Cc2nnc(-c3ccc(Cl)cc3)o2)C(C)C)c2ccccc2n1	.	.	-11%	.	.	-13%
N/C(Cn1cncn1)=N\OC(=O)c1ccc(Cl)cc1Cl	58	20%[46.1 µM]	-6%	9	?	30%
O=C(N/N=C/c1ccc(O)c([N+](=O)[O-])c1)c1ccncc1	-11	.	-17%	1	.	0%
CC(C)n1c(NCc2cccs2)nc2ccccc21	15	-3%	-12%	1	-9%	1%
Cc1cc(C)cc(OCC(=O)N/N=C/c2ccncc2)c1	-10	-8%	9%	1	-1%	-19%
O=c1c(-c2ccc(Br)cc2)[n+]([O-])c2ccccc2n1OCc1ccccc1	19	.	-4%	-3	.	15%
CCOn1c(=O)c(-c2cccc3ccccc23)[n+]([O-])c2ccccc21	-3	?	-5%	-1	19%	2%
